# p53 reactivator – qHTS assay for re-activators of p53 using a Luc reporter | 0.063% of 320,000 active | H1299 p53-A138V BP100-luciferase reporter, luminescence, 24 h | Potency, µM (titrated, usually from 92.2 µM), usual class: activators; note: nearly all actives have a fitted effect of over 45% in size
#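 p53-null H1299 cells stably carrying temperature-sensitive p53-A138V and a BP100-luciferase reporter were pinned with compounds (4-point, 1:5 series) and held 24 hrs at 37 deg C. Luminescence was read 10 min after detection reagent.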
# IL-2 act – qHTS of IL-2 Activators; IL-2 activation reporter assay, cell-based qHTS; stimulated with anti-CD3/CD4/CD28 beads; in transgenic mouse T cells; activation, % (series mostly up to about 46 µM); 0.065% of 360,000 active; AID 652025, 2013; in the data active = activation above about 50%; inconclusive = mostly about 30% to 49%
#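 Unstimulated transgenic mouse T cells, 750 per well, received compound and, after 60 minutes, anti-CD3/anti-CD4 bead plus anti-CD28 stimulation. EGFP and DsRed were quantified after 18 hours.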
# uPA surface inh – qHTS for Inhibitors of Cell Surface uPA Generation; cell surface uPA generation assay, qHTS; Potency, µM (highest dose often 38.3 µM), usual class: inhibitors; 0.31% of 330,000 active; AID 540303, 2011; active = well fitted inhibition curve with a large enough effect; inconclusive = small, poorly fitted or top-dose-only effect; inactive = no such curve, though single readings can be large or run the other way; tested in mouse RAW 264.7 cells; note: nearly all actives have a fitted effect of over 55% in size
# TCR act – Activators of T cell receptors: qHTS campaign; primary human leukocytes, anti-CD3, IL-2 HTRF, 48 h; Potency, µM (series often up to 9.22 µM), hits mostly activators; 330,000 tested, under 10 active; AID 504894, 2011
#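 Primary human leukocytes incubated 48 hr with anti-CD3 beads plus compound, without co-stimulation. Secreted IL-2 measured by HTRF (europium cryptate/d2 anti-IL-2 pair, 320 nm excitation, 665 nm emission).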
# BRCA1 expr act – qHTS Assay to Identify Small Molecule Activators of BRCA1 Expression | MCF7-BRCA1-FFLuc reporter, luminescence, 48 h; response scale: scaled: vehicle 0%, 10 µM genistein 100% | Potency, µM (doses to about 46.1 µM), actives largely listed as activators | 1.1% of 380,000 active | AID 624202, 2012; note: nearly all actives have a fitted effect of over 80% in size
#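 Cells: MCF7-BRCA1-FFLuc, 2000/well. Exposure: 48 h, 37 °C, 5% CO2. Read: luminescence, 15 min post-substrate. Controls: genistein 10 microM (maximal activation), DMSO (neutral).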
# Numbers stand for hits; - = inactive; ? = inconclusive; . = no result shown; ! = a repeat was not active. Compounds with a hit are over-represented: about 1.4% of the library has one in this group of screens. Unless noted, calls come from the whole dose curve; as a rule, active = well fitted curve in the direction sought with a large enough effect; inconclusive = small, poorly fitted or top-dose-only effect, or another doubt; inactive = no such curve, though single readings can be large; an effect the other way counts as inactive or inconclusive.
SMILES,p53 reactivator,IL-2 act,uPA surface inh,TCR act,BRCA1 expr act
O=C(Nc1ccc(Cl)c(Cl)c1)Nc1nccs1,?,-,3.2µM,-,-
COc1ccc(NC(=O)/C=C/c2ccccc2)cn1,?,-,-,-,8.91µM
O=C(CSc1nnnn1Cc1ccccc1)c1ccccc1,-,-,-,-,12.6µM
CCOc1ccc2c(c1)C(=O)c1cc(OCC(=O)O)ccc1-2,-,-,-,-,-
O=C(Nc1ccccc1C(=O)O)c1ccc(Br)o1,?,-,-,-,14.1µM
Cc1ccc(CSc2ncnc3c2cnn3-c2ccc(C)cc2)cc1,-,-,-,-,4.5µM
Cc1cccc(NC(=O)c2sc3nc(N)c(C#N)cc3c2N)c1,?,-,-,-,3.16µM
COc1cc2c(cc1OC)CN(C(=O)/C=C/c1cccs1)CC2,-,-,3.16µM,-,-
COc1ccc(N2CCN(c3nccs3)CC2)cc1,?,-,-,-,11µM
CCOC(=O)N1CCN(C(=O)c2ccc3c(c2)sc2nc(-c4ccccc4)cn23)CC1,?,-,-,-,10µM
COc1ccc(OC)c(CNC(=O)CCc2c(C)nc3c(c2C)c(=O)n(C)c(=O)n3C)c1,.,.,.,.,-
COc1cc2nc(NC(=O)c3ccc(S(=O)(=O)N4CCOCC4)cc3)sc2cc1OC,.,.,.,.,-
Cc1cnc2c3c(cc(Cl)c2c1)-c1ccccc1S(=O)(=O)N3,.,.,.,.,-
CCN(CCn1cccn1)C(=O)c1cc(COc2cc(C)ccc2C)on1,?,-,-,-,13µM
Cc1cc(-n2c(C)nc3ccccc3c2=O)ccc1NC(=O)c1ccc(C)c([N+](=O)[O-])c1,.,.,.,.,-
c1ccc(OCCSc2ncnc3nc[nH]c23)cc1,.,-,-,.,8.91µM
Cc1ccsc1C(=O)OCC(=O)c1ccc[nH]1,?,-,-,-,5.62µM
O=C(CCCn1c(=O)c2ccccc2n(Cc2cccc(F)c2)c1=O)NCc1ccccc1Cl,.,.,.,.,-
CCOC(=O)Cn1cc(/C=C/[N+](=O)[O-])c2ccccc21,-,-,10µM,-,-
CCN(CC)C(=O)Cn1c(=O)n(Cc2ccc(C(=O)NCc3ccc(C)cc3)cc2)c(=O)c2ccccc21,.,.,.,.,-
Cc1cccc(N=Nc2c(C)c(C#N)c(O)[nH]c2=O)c1,-,-,-,-,-
Cc1ccccc1Nc1nc(N)nc(COC(=O)c2ccco2)n1,?,-,-,-,4µM
CCN1C(=O)/C(=C/N2CCc3ccccc32)SC1=S,-,-,-,-,3.2µM
O=C(CN1C(=O)COc2ccc(S(=O)(=O)N3CCCCCC3)cc21)N1CCN(c2ccc(Cl)cc2)CC1,.,.,.,.,-
O=c1[nH]c(-c2ccccc2)nc2sc(-c3ccccc3)cc12,-,-,-,-,-
SMILES,p53 reactivator,IL-2 act,uPA surface inh,TCR act,BRCA1 expr act
CCOC(=O)c1cnc(SCc2ccccc2)nc1N,?,-,-,-,2.2µM
NC(=O)c1cccnc1Nc1cccc([N+](=O)[O-])c1,-,-,-,.,1.78µM
CCNC(=O)c1sc2cc(C)ccc2c1Cl,-,-,-,-,7.08µM
COc1cc(OC)cc(C(=O)N(Cc2ccco2)Cc2cccs2)c1,.,.,.,.,-
O=C1C[C@H]2[C@H](CO)[C@@H](OC(=O)c3ccc(-c4ccccc4)cc3)C[C@H]2O1,-,-,-,-,13µM
COc1ccccc1NC(=O)c1nc(SCc2ccccc2F)ncc1Cl,.,.,.,.,-
CC1CCN(c2nc(-c3cccnc3)nc3scc(-c4ccccc4)c23)CC1,-,-,-,-,-
O=C(Nc1cc(Br)ccc1O)c1cc(-c2ccc3c(c2)OCO3)on1,?,-,-,-,1.4µM
COc1ccccc1NC(=O)CN1C(=O)C2(SCC(=O)N2c2ccc(C)c(C)c2)c2ccccc21 (centres undefined),.,.,.,.,-
CCOC(=O)c1c(NC(=O)CSc2cn(CCNC(=O)c3c(F)cccc3F)c3ccccc23)sc2c1CCC2,.,.,.,.,-
CC(C)(C)c1nnc(NC(=O)c2ccc3c(c2)OCO3)s1,?,-,-,-,?
Cc1ccc2c(c1)C(=O)OC(C(=O)Nc1ccc(C(=O)O)cc1)C2 (centres undefined),.,.,.,.,-
Cc1cc(NC(=O)CSc2nc(-c3cccs3)nc3ccccc23)no1,-,-,1.8µM,-,-
COc1ccc(S(=O)(=O)NCCS(=O)(=O)N2CCN(c3ccccc3)CC2)cc1C,.,.,.,.,-
COc1cccc(/C=N/Nc2nc3ccccc3n3cnnc23)c1O,32µM,-,-,-,-
Cc1ccc(OCCSc2nc3ccc(NC(=O)c4ccco4)cc3s2)cc1,.,.,.,.,-
Cc1nc(SCC(=O)Nc2nccs2)c(C#N)c(C)c1C,-,-,1µM,.,-
COc1ccc2c(C=Nc3c(C)n(C)n(-c4ccccc4)c3=O)c(O)n(Cc3ccco3)c(=O)c2c1,-,65.0!,-,-,-
COC(=O)c1sccc1NC(=O)c1ccc2c(c1)OCO2,-,-,-,-,-
c1ccc(COc2ccc(CN3CCN(c4ccccn4)CC3)cc2)cc1,?,-,-,-,2µM
Cc1cccc(N2C(=O)CSC23C(=O)N(Cc2cccc(C(F)(F)F)c2)c2ccccc23)c1 (centres undefined),.,.,.,.,-
COC(=O)N/N=C\c1ccc(OC/C=C/c2ccccc2)cc1,-,-,-,-,7.08µM
COc1ccc(OCC(=O)Nc2nc3c(s2)CCCC3)cc1,-,-,-,-,-
Cn1cc(-c2ccc(C(=O)Nc3cccc(Oc4ccccc4)c3)c3occc23)cn1,.,-,.,.,11.2µM
COc1ccc(N2CCN(C(c3ccccc3)c3nnnn3C(C)C)CC2)cc1 (centres undefined),.,.,.,.,-
SMILES,p53 reactivator,IL-2 act,uPA surface inh,TCR act,BRCA1 expr act
COc1cc2ccccc2cc1C(=O)N1CCN(C(C)=O)CC1,-,-,-,-,-
Cc1nn2c3c(cnc2c1-c1ccc(Cl)cc1)C(=O)CC(c1ccc(C(C)C)cc1)C3 (centres undefined),.,.,.,.,-
Cc1ccn2c(c1)nc(=O)c1cc(S(=O)(=O)N3CCC(C)CC3)c(Cl)cc12,.,.,.,.,-
Cc1ccc(O)c(N/C=C/C(=O)c2ccc(F)cc2)c1,.,-,-,-,6.31µM
COc1ccc(-c2nn(-c3ccccc3)cc2C(=O)Nc2ccc(C(=O)O)cc2)cc1OC,-,-,-,-,-
c1ccc(-c2nnc(-c3ccncc3)o2)cc1,-,-,-,-,11µM
CC(=O)N/N=C\c1ccccc1OC/C=C/c1ccccc1,-,-,-,-,2.82µM
COC(=O)c1ccc(NC(=O)c2cccc(OC)c2)cc1,?,-,-,-,2.51µM
COc1cccc2cc(-c3ccccc3)c(=O)oc12,-,-,-,-,2.51µM
COc1ccc(NC(=S)c2ccccc2)cc1,?,-,-,-,7.94µM
CC1Cc2cc(-c3csc(N)n3)ccc2O1 (centres undefined),.,-,-,-,3.16µM
O=C(NC(=O)c1ccc(Cl)cc1)OC1CCCCC1,-,-,-,-,12.6µM
Clc1ccccc1CSc1nnc(-c2ccncc2)o1,?,-,-,-,8.9µM
NC(=O)c1ccc2c(=O)n3c(-c4cc(Cl)c(N)c(Cl)c4)csc3nc2c1,-,-,5.01µM,-,-
COc1cc(OC)cc(C(=O)O/N=C(\N)c2ccncc2)c1,-,-,-,-,-
N#Cc1cc2c(N)c(C(=O)Nc3ccccc3)sc2nc1N,-,.,.,.,.

# High-throughput results from PubChem.
